Reference: PubChem BioAssay (Tox21)
Calls of active or inactive are those of the source. Calls come from the whole dose curve; as a rule, active = well fitted curve in the direction sought with a large enough effect in the repeat runs; inconclusive = weak or mixed curves; inactive = flat fitted curve, though single readings scatter.

Assay: qHTS assay to test for compound auto fluorescence at 590 nm (red) in HEK293 cell free culture (AID 720683)
Details: cell-free medium autofluorescence, Ex540/Em590 red; series mostly up to 91.3 µM
Outline: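 Cell-free wells of DMEM with 10% FBS received compound, and intrinsic fluorescence was read at excitation/emission 540/590 nm. Values expressed as equivalence to Rose Bengal sodium.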

Row | SMILES | outcome
1 | CCc1ccccc1CC | inactive
2 | C=C(C)[C@H]1CC=C(C)C(=O)C1 | inactive
3 | CC(=O)Oc1ccc(C)cc1 | inactive
4 | CC(C)(Oc1ccc(CCNC(=O)c2ccc(Cl)cc2)cc1)C(=O)O | inactive
5 | O=c1[nH]cnc2[nH]ncc12 | inactive
6 | O=S(=O)(O)c1ccccc1 | inactive
7 | O=C(O)Cn1c(=O)n(Cc2ccc(Br)cc2F)c(=O)c2ccc(Cl)cc21 | inactive
8 | CC(=O)OCc1ccco1 | inactive
9 | CC(=O)OCc1ccccc1 | inactive
10 | CC(C)CC(C)O (centres undefined) | inactive
11 | CCCCCCCCCCO | inactive
12 | N[C@H](Cc1c[nH]c2ccccc12)C(=O)O | inactive
13 | COC(=O)CCCC(=O)OC | inactive
14 | CC(C)(C#N)c1cc(Cn2cncn2)cc(C(C)(C)C#N)c1 | inactive
15 | O=S(=O)(O)c1ccc(N=Nc2c(O)ccc3cc(S(=O)(=O)O)ccc23)cc1 | inactive
16 | CCO[Si](CCC#N)(OCC)OCC | inactive
17 | CN(C)CCOC(=O)COc1ccc(Cl)cc1 | inactive
18 | CC(O)CC(C)(C)O (centres undefined) | inactive
19 | Nc1ccc(Cl)c(N)c1 | inactive
20 | COc1cc(OC)c(C(=O)CCCN2CCCC2)c(OC)c1 | inactive
21 | O=[N+]([O-])c1ccc2nc[nH]c2c1 | inactive
22 | COc1ccc(C)cc1N | inactive
23 | CC(C)CCCCCCCOC(=O)CCCCC(=O)OCCCCCCCC(C)C | inactive

Assay: qHTS assay to test for compound auto fluorescence at 590 nm (red) in HepG2 cell free culture (AID 720684)
Details: cell-free medium autofluorescence, red 540/590 nm; series mostly up to 91.3 µM
Outline: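 Auto fluorescence equivalency versus Rose Bengal sodium, red channel Ex/Em 540/590 nm; compounds in cell-free MEM/10% FBS; DMSO vehicle control.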

Row | SMILES | outcome
24 | CC(=O)OC1CC(C)OC(C)O1 (centres undefined) | inactive
25 | CCc1ccccc1CC | inactive
26 | C=C(C)[C@H]1CC=C(C)C(=O)C1 | inactive
27 | CCNc1cccc(C)c1 | inactive
28 | CC(=O)Oc1ccc(C)cc1 | inactive
29 | CC(C)(Oc1ccc(CCNC(=O)c2ccc(Cl)cc2)cc1)C(=O)O | inactive
30 | O=c1[nH]cnc2[nH]ncc12 | inactive
31 | O=S(=O)(O)c1ccccc1 | inactive
32 | O=C(O)Cn1c(=O)n(Cc2ccc(Br)cc2F)c(=O)c2ccc(Cl)cc21 | inactive
33 | CC(=O)OCc1ccco1 | inactive
34 | N#Cc1ccccc1 | inactive
35 | CC(=O)OCc1ccccc1 | inactive
36 | COc1ccc(N)c(C)c1 | inactive
37 | O=C(O)c1ccc(C(=O)O)c(C(=O)O)c1 | inactive
38 | CC(C)CC(C)O (centres undefined) | inactive
39 | CCCCCCCCCCO | inactive
40 | N[C@H](Cc1c[nH]c2ccccc12)C(=O)O | inactive
41 | COC(=O)CCCC(=O)OC | inactive
42 | CCNc1ccccc1 | inactive

Row | SMILES | outcome
43 | CC(C)(C#N)c1cc(Cn2cncn2)cc(C(C)(C)C#N)c1 | inactive
44 | O=S(=O)(O)c1ccc(N=Nc2c(O)ccc3cc(S(=O)(=O)O)ccc23)cc1 | inactive
45 | CC1(C)NC(=O)NC1=O | inactive
46 | CCO[Si](CCC#N)(OCC)OCC | inactive
47 | CC(C)=CCl | inactive
48 | CN(C)CCOC(=O)COc1ccc(Cl)cc1 | inactive
49 | CC(O)CC(C)(C)O (centres undefined) | inactive
50 | Nc1ccc(Cl)c(N)c1 | inactive
51 | OC1C(O)C(O)C(O)C(O)C1O (centres undefined) | inactive
52 | COc1cc(OC)c(C(=O)CCCN2CCCC2)c(OC)c1 | inactive
53 | CC(=O)OCCOC(C)=O | inactive
54 | C[C@]12CCC(=O)C=C1CC[C@@H]1[C@@H]2[C@@H](O)C[C@@]2(C)[C@H]1CC[C@]2(O)C(=O)CO | inactive
55 | CC(C)c1cccc(C(C)C)c1 | inactive
56 | O=[N+]([O-])c1ccc2nc[nH]c2c1 | inactive
57 | COc1ccc(C)cc1N | inactive
58 | COc1ccc(CCC(C)=O)cc1 | inactive
59 | CCCCCC(=O)O | inactive
60 | OCc1cccc(Oc2ccccc2)c1 | inactive
61 | CC(C)CCCCCCCOC(=O)CCCCC(=O)OCCCCCCCC(C)C | inactive

Assay: qHTS assay to test for compound auto fluorescence at 460 nm (blue) in HepG2 cell free culture (AID 720685)
Details: Cell-free culture medium, blue autofluorescence 405/460 nm; series mostly up to 91.3 µM
Outline: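 Cell-free plates of MEM plus 10% FBS received 23 nL compound or DMSO vehicle; blue-channel (405/460 nm) intensity scored against triamterene as reference fluorophore.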

Row | SMILES | outcome
62 | CC(=O)OC1CC(C)OC(C)O1 (centres undefined) | inactive
63 | CCc1ccccc1CC | inactive
64 | C=C(C)[C@H]1CC=C(C)C(=O)C1 | inactive
65 | CCNc1cccc(C)c1 | inactive
66 | CC(=O)Oc1ccc(C)cc1 | inactive
67 | CC(C)(Oc1ccc(CCNC(=O)c2ccc(Cl)cc2)cc1)C(=O)O | inactive
68 | O=c1[nH]cnc2[nH]ncc12 | inactive
69 | O=S(=O)(O)c1ccccc1 | inactive
70 | O=C(O)Cn1c(=O)n(Cc2ccc(Br)cc2F)c(=O)c2ccc(Cl)cc21 | inactive
71 | CC(=O)OCc1ccco1 | inactive
72 | N#Cc1ccccc1 | inactive
73 | CC(=O)OCc1ccccc1 | inactive
74 | COc1ccc(N)c(C)c1 | inactive
75 | O=C(O)c1ccc(C(=O)O)c(C(=O)O)c1 | inactive
76 | CC(C)CC(C)O (centres undefined) | inactive
77 | CCCCCCCCCCO | inactive
78 | N[C@H](Cc1c[nH]c2ccccc12)C(=O)O | inactive
79 | COC(=O)CCCC(=O)OC | inactive
80 | CCNc1ccccc1 | inactive

Row | SMILES | outcome
81 | CC(C)(C#N)c1cc(Cn2cncn2)cc(C(C)(C)C#N)c1 | inactive
82 | O=S(=O)(O)c1ccc(N=Nc2c(O)ccc3cc(S(=O)(=O)O)ccc23)cc1 | inactive
83 | CC1(C)NC(=O)NC1=O | inactive
84 | CCO[Si](CCC#N)(OCC)OCC | inactive
85 | CC(C)=CCl | inactive
86 | CN(C)CCOC(=O)COc1ccc(Cl)cc1 | inactive
87 | CC(O)CC(C)(C)O (centres undefined) | inactive
88 | Nc1ccc(Cl)c(N)c1 | inactive
89 | OC1C(O)C(O)C(O)C(O)C1O (centres undefined) | inactive
90 | COc1cc(OC)c(C(=O)CCCN2CCCC2)c(OC)c1 | inactive
91 | CC(=O)OCCOC(C)=O | inactive
92 | C[C@]12CCC(=O)C=C1CC[C@@H]1[C@@H]2[C@@H](O)C[C@@]2(C)[C@H]1CC[C@]2(O)C(=O)CO | inactive
93 | CC(C)c1cccc(C(C)C)c1 | inactive
94 | O=[N+]([O-])c1ccc2nc[nH]c2c1 | inactive
95 | COc1ccc(C)cc1N | inactive
96 | COc1ccc(CCC(C)=O)cc1 | inactive
97 | CCCCCC(=O)O | inactive
98 | OCc1cccc(Oc2ccccc2)c1 | inactive
99 | CC(C)CCCCCCCOC(=O)CCCCC(=O)OCCCCCCCC(C)C | inactive
